# Measured values published in the supplement of paper PMC9925115.
# Counter-ions that a name gives are not always drawn. ± gives the uncertainty stated by the source.
# Tested on: FLX1
# Experiment: cell viability z-score within plate (CellTiter-Glo), mean of 3 biological replicates; higher = higher viability relative to plate (less growth inhibition)
# Conditions: 2 µM; time (hr): 120
# Experimental: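 FLX1 fibrolamellar carcinoma cells (DNAJB1-PRKACA fusion), 600 cells/well in 384-well plates, treated with a Selleck kinase inhibitor library (L1200) at 2 uM for 5 days (120 hr); viability by CellTiter-Glo. A z-score was computed within each plate and averaged over three biological replicates.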
row,SMILES,cell viability z-score within plate
1,CN1CC[C@H](c2c(O)cc(O)c3c(=O)cc(-c4ccccc4Cl)oc23)[C@H](O)C1 [Flavopiridol HCl],0.894 ± 0.42
2,O=c1c(-c2ccc(O)cc2)coc2cc(O)cc(O)c12 [Genistein],-0.148 ± 0.52
3,COc1cc2nccc(Oc3ccc(NC(=O)C4(C(=O)Nc5ccc(F)cc5)CC4)cc3)c2cc1OC,0.561 ± 0.36
4,CNC(=O)c1ccccc1Sc1ccc2c(/C=C/c3ccccn3)n[nH]c2c1 [Axitinib],0.834 ± 0.44
5,"CCCS(=O)(=O)Nc1ccc(F)c(C(=O)c2c[nH]c3ncc(-c4ccc(Cl)cc4)cc23)c1F [Vemurafenib (PLX4032, RG7204)]",-3.08 ± 1.3
6,N=C(N)NC(=N)NCCc1ccccc1 [Phenformin HCl],1.08 ± 0.3
7,CN(C)CCOc1ccc(-c2nc(-c3ccncc3)c(-c3ccc4c(c3)CC/C4=N\O)[nH]2)cc1,0.259 ± 0.2
8,"CC[C@H](CO)Nc1nc(NCc2ccccc2)c2ncn(C(C)C)c2n1 [Roscovitine (Seliciclib,CYC202)]",0.283 ± 0.3
9,CCc1nc(-c2cccc(C)c2)c(-c2ccnc(NC(=O)c3ccccc3)c2)s1,0.996 ± 0.36
10,COc1cc2ncnc(Nc3cccc(Cl)c3)c2cc1OC [AG-1478 (Tyrphostin AG-1478)],-0.29 ± 0.52
11,CN1CC[C@H](c2c(O)cc(O)c3c(=O)cc(-c4ccccc4Cl)oc23)[C@H](O)C1 [Flavopiridol (Alvocidib)],0.251 ± 0.25
12,Cc1cc(C(=O)NOCCO)c(Nc2ccc(I)cc2F)n(C)c1=O,0.132 ± 0.35
13,CC(C)(C)c1ccc(S(=O)(=O)/C=C/C#N)cc1,-0.975 ± 1.1
14,O=C(NOCC(O)CO)c1cc(Br)c(F)c(F)c1Nc1ccc(I)cc1F (stereo unspecified),0.628 ± 0.22
15,CSc1cccc(Nc2ncc3cc(-c4c(Cl)cccc4Cl)c(=O)n(C)c3n2)c1,0.169 ± 0.22
16,CS(=O)(=O)CCNCc1ccc(-c2ccc3ncnc(Nc4ccc(OCc5cccc(F)c5)c(Cl)c4)c3c2)o1,0.842 ± 0.23
17,FC(F)(F)c1ccc(/C=C/c2nc(COc3ccc(CCCCn4ccnn4)cc3)co2)cc1 [Mubritinib (TAK 165)],-0.952 ± 0.95
18,CO[C@H]1C[C@@H]2CC[C@@H](C)[C@@](O)(O2)C(=O)C(=O)N2CCCC[C@H]2C(=O)O[C@H]([C@H](C)C[C@@H]2CC[C@@H](OCCO)[C@H](OC)C2)CC(=O)[C@H](C)/C=C(\C)[C@@H](O)[C@@H](OC)C(=O)[C@H](C)C[C@H](C)/C=C/C=C/C=C/1C [Everolimus (RAD001)],-0.497 ± 1.1
19,C#Cc1cccc(Nc2ncnc3cc(OC)c(OCCCCCCC(=O)NO)cc23)c1,-0.217 ± 0.35
20,O=C(Nc1cc(C(F)(F)F)cc(C(F)(F)F)c1)c1cc(Cl)ccc1O,-0.692 ± 0.5
21,CCCCOc1c(C(=O)c2c(F)cc(C)cc2F)c[nH]c2nncc1-2,-0.865 ± 0.43
22,Cn1cc(C2=C(c3ccc(Cl)cc3Cl)C(=O)NC2=O)c2ccccc21,-1.2 ± 0.71
23,CCS(=O)(=O)c1cccc(-c2cc(C(=O)NC3CCN(C)CC3)c(C)c3[nH]c4ncc(C)cc4c23)c1,0.278 ± 0.45
24,O=C1c2ccc(Nc3ccc(F)cc3F)cc2CCc2ccc(OC[C@H](O)CO)cc21 [Skepinone-L],-1.21 ± 0.79
25,Cc1cc(CS(=O)(=O)c2ccccc2)cc(OCc2ccc(CN3CCC[C@@H]3CO)cc2)c1,0.378 ± 0.24
26,C[C@@H](N)[C@H]1CC[C@H](C(=O)Nc2ccncc2)CC1,0.0727 ± 0.19
